Structures are written as SMILES. Results filed as inconclusive are left out. Unmarked numbers belong to inactive results. The source made the active and inactive calls. Calls come from the whole dose curve; as a rule, active = well fitted cell-killing curve with a large enough effect; inconclusive = small, poorly fitted or top-dose-only effect, or effect the other way; inactive = flat fitted curve, though single readings scatter.

Potency and activity change, negative = cytotoxicity data for 14 compounds are collected here from PubChem BioAssay (NCATS).

Test in all cases: Primary qHTS to identify gynecologic anti-cancer compounds using libraries of approved drugs and bioactive compounds (AID 1345084); note: nearly all actives have a fitted effect of over 55% in size
A general note: Quantitative high-throughput screening tests each substance at several concentrations.

One experiment concerns C33A. The following applies: Gynecologic cancer cell panel viability, ATPlite luminescence, 48 h; series mostly up to 57.5 µM. In short, it runs like this:
(§1)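 Luminescence from the ATPlite ATP-monitoring reagent indicates viable cell number; lower signal means cytotoxicity. Cells received compound 16 h after seeding and were exposed for 48 h across five concentrations.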
In general terms: In ATP-based viability assays light output follows the ATP content of the culture.

The next experiment has as its system CAOV3. The following applies: Gynecologic cancer cell panel viability, ATPlite luminescence, 48 h; series mostly up to 57.5 µM. In short, it runs like this: as §1
The test system of a further experiment is CASKI. The settings on record: Gynecologic cancer cell panel viability, ATPlite luminescence, 48 h; series mostly up to 57.5 µM. A digest of the protocol: as §1
Another experiment concerns Es-2. The settings on record: Gynecologic cancer cell panel viability, ATPlite luminescence, 48 h; series mostly up to 57.5 µM. A digest of the protocol:
as §1

A further experiment concerns HeLa. The settings on record: Gynecologic cancer cell panel viability, ATPlite luminescence, 48 h; series mostly up to 57.5 µM. A digest of the protocol: as §1
A further experiment relates to Hek293T. The following applies: Gynecologic cancer cell panel viability, ATPlite luminescence, 48 h, control line for the selectivity index; series mostly up to 57.5 µM. In short, it runs like this: as §1
A further experiment deals with JEG-3. The settings on record: Gynecologic cancer cell panel viability, ATPlite luminescence, 48 h; series mostly up to 57.5 µM. A digest of the protocol: as §1
Another experiment deals with OV90. The following applies: Gynecologic cancer cell panel viability, ATPlite luminescence, 48 h; series mostly up to 57.5 µM. A digest of the protocol: as §1
For the next experiment, the system named is PA-1. The settings on record: Gynecologic cancer cell panel viability, ATPlite luminescence, 48 h; series mostly up to 57.5 µM. A digest of the protocol:
as §1

The subject of the next experiment is Tov-21-G. The following applies: Gynecologic cancer cell panel viability, ATPlite luminescence, 48 h; series mostly up to 57.5 µM. In short, it runs like this:
as §1

Another experiment has as its system Tov112D. The following applies: Gynecologic cancer cell panel viability, ATPlite luminescence, 48 h; series mostly up to 57.5 µM. A digest of the protocol: as §1
The test system of a further experiment is SKOV3. The settings on record: Gynecologic cancer cell panel viability, ATPlite luminescence, 48 h; series mostly up to 57.5 µM. A digest of the protocol:
as §1
% is set by controls: 0 for no effect and ±100 for the full control effect; potency is the fitted concentration of half-maximal effect.

`CCCOc1ccc(-c2nc(OC)c3ccccc3n2)cc1`: the Potency result in the experiment with C33A, in the experiment on CAOV3, with CASKI, in the experiment with Es-2, in the experiment on HeLa and in the experiment with Hek293T was “inactive” each time. In addition, the Potency entry in the experiment on JEG-3, in the experiment with OV90, in the experiment with PA-1, with Tov-21-G and in the experiment on Tov112D was “inactive” throughout.

Turning to `CC(C)(C)c1ccc(S(=O)(=O)Nc2ccc(Cl)cc2C(=O)c2cc[n+]([O-])cc2)cc1`, the Potency result with C33A, with CAOV3, in the experiment with CASKI, with Es-2, in the experiment with HeLa and in the experiment on Hek293T was “inactive” in each case. The Potency result in the experiment on JEG-3, with OV90, in the experiment on PA-1, with SKOV3, with Tov-21-G and in the experiment with Tov112D was “inactive” throughout.

As for `CCOc1ccc(NC(=S)N2CCC(C(O)(c3ccccc3)c3ccccc3)CC2)cc1`, the Potency result in the experiment on C33A, in the experiment with CAOV3, in the experiment on CASKI, in the experiment on Es-2, in the experiment on HeLa and with Hek293T was “inactive” throughout. Also, the Potency entry in the experiment on JEG-3, with OV90, in the experiment with PA-1, in the experiment with Tov-21-G and in the experiment on Tov112D was “inactive” each time.

In the case of `COc1ccc(C2=N[C@@H](c3ccc(Cl)cc3)[C@@H](c3ccc(Cl)cc3)N2C(=O)N2CCNC(=O)C2)c(OC(C)C)c1`, the Potency result in the experiment with C33A, in the experiment on CAOV3, in the experiment on CASKI, in the experiment on Es-2, in the experiment on HeLa and in the experiment with Hek293T was “inactive” throughout. For the same compound, the Potency result in the experiment with JEG-3, in the experiment with OV90, in the experiment with SKOV3 and with Tov112D was “inactive” throughout. Besides, in the experiment on PA-1, the Potency was 14.1 µM (active).

For the compound `COC(=O)C(C)C1CCC2(C)C(=O)C=CC(C)(O)C2C1O` (configuration not stated), the Potency result with C33A, with CAOV3, in the experiment on CASKI, in the experiment with Es-2, in the experiment with HeLa and in the experiment on Hek293T was “inactive” each time. Further, the Potency result in the experiment with JEG-3, in the experiment with OV90, in the experiment with PA-1, in the experiment on Tov-21-G and in the experiment on Tov112D was “inactive” throughout.

On to `CCCC1(c2ccccc2)NC(=O)N(CC(=O)N(C)Cc2c(F)cccc2Cl)C1=O` (configuration not stated), for which the Potency result with C33A, in the experiment with CAOV3, with CASKI, in the experiment on Es-2, with HeLa and with Hek293T was “inactive” in each case. Besides, the Potency result in the experiment with JEG-3, in the experiment on OV90, in the experiment on PA-1, in the experiment with Tov-21-G and in the experiment with Tov112D was “inactive” throughout.

Take `C=C(C)[C@@H]1CC[C@]2(C)CC[C@]3(C)[C@H](CC[C@@H]4[C@@]5(C)CC[C@@H](O)C(C)(C)[C@@H]5CC[C@]43C)[C@@H]12`: the Potency result in the experiment with C33A, in the experiment with CAOV3, with CASKI, in the experiment on Es-2, with HeLa and with Hek293T was “inactive” throughout. For the same compound, the Potency result in the experiment with JEG-3, with OV90, with PA-1, in the experiment with SKOV3, in the experiment with Tov-21-G and with Tov112D was “inactive” each time.

Take `Cc1nc(C)c(-c2ccc(C3CCC(CC(=O)O)CC3)cc2)nc1C(N)=O` (configuration not stated): the Potency result with C33A, in the experiment with CAOV3, with CASKI, with Es-2, in the experiment on HeLa and in the experiment with Hek293T was “inactive” each time. The Potency entry with JEG-3, with OV90, with PA-1, in the experiment with Tov-21-G and in the experiment with Tov112D was “inactive” throughout.

Turning to `COC(=O)CCSCc1ccc(-c2onc(C)c2NC(=O)OC(C)c2ccccc2Cl)cc1` (configuration not stated), the Potency result in the experiment with C33A, in the experiment on CAOV3, in the experiment with CASKI, with Es-2, with HeLa and with Hek293T was “inactive” in each case. Besides, the Potency entry in the experiment with JEG-3, in the experiment with OV90, in the experiment on PA-1, with SKOV3, in the experiment on Tov-21-G and in the experiment on Tov112D was “inactive” throughout.

In the case of `C=CC1C(OC2OC(CO)C(O)C(O)C2O)OC=C(C(=O)OC)C1CC1CC(=O)CC(CCc2ccc(O)cc2)O1` (configuration not stated), the Potency entry with C33A, in the experiment with CAOV3, with CASKI, in the experiment with Es-2, in the experiment with HeLa and in the experiment with Hek293T was “inactive” throughout. For the same compound, the Potency entry in the experiment on JEG-3, in the experiment on OV90, in the experiment on PA-1, in the experiment with SKOV3 and in the experiment with Tov112D was “inactive” each time.

With `C=C[C@@](C)(O)CC/C=C(\C)C(=O)O[C@@H]1[C@@H]2O[C@]2(C)[C@H]2[C@H](O[C@@H]3O[C@H](CO)[C@@H](O)[C@H](O)[C@H]3O)OC=C[C@@]12O`, the Potency entry in the experiment on C33A, with CAOV3, in the experiment on CASKI, with Es-2, with HeLa and in the experiment with Hek293T was “inactive” in each case. Also, the Potency result in the experiment on JEG-3, with OV90, in the experiment with PA-1, in the experiment with Tov-21-G and in the experiment on Tov112D was “inactive” in each case.

For the compound `C[C@@H]1O[C@@H](O[C@@H]2[C@@H](O)[C@H](O[C@H]3[C@H](O[C@H]4CC[C@@]5(C)C(CC[C@]6(C)C5CC=C5[C@@H]7CC(C)(C)CC[C@]7(C(=O)O[C@@H]7O[C@H](CO)[C@@H](O)[C@H](O)[C@H]7O[C@@H]7O[C@@H](C)[C@H](O[C@@H]8O[C@@H](C)[C@H](O)[C@@H](O)[C@H]8O)[C@@H](O)[C@H]7O)CC[C@]56C)[C@@]4(C)CO)O[C@H](C(=O)O)[C@@H](O)[C@@H]3O)O[C@H](CO)[C@H]2O)[C@H](O)[C@H](O)[C@H]1O` (some centres not stated), the activity change, negative = cytotoxicity in the experiment with C33A was 0.245% [at 6.55 µM]; with CAOV3, 5.38% [at 6.55 µM]; in the experiment with CASKI, 3.98% [at 6.55 µM]; with Es-2, -0.113% [at 6.55 µM]; in the experiment with HeLa, 1.1% [at 6.55 µM]; in the experiment on Hek293T, 2.2% [at 6.55 µM]. The activity change, negative = cytotoxicity with JEG-3 is 8.58% [at 6.55 µM]; in the experiment with OV90, 6.41% [at 6.55 µM]; in the experiment with PA-1, 2.55% [at 6.55 µM]; in the experiment with Tov-21-G, -1.58% [at 6.55 µM]; in the experiment on Tov112D, 10.3% [at 6.55 µM].

On to `O=C(c1ccc2nccnc2c1)N1CCCCC1`, for which the Potency result in the experiment on C33A, in the experiment on CAOV3, with CASKI, in the experiment on Es-2, with HeLa and with Hek293T was “inactive” in each case. Also, the Potency entry in the experiment with JEG-3, in the experiment on OV90, in the experiment with PA-1, with Tov-21-G and in the experiment with Tov112D was “inactive” in each case.

As to `O=C(O)CC1CCC(c2ccc(-c3ccc4nc(C(=O)NCc5ccc(OC(F)(F)F)cc5)cn4c3)cc2)CC1` (configuration not stated), the Potency result in the experiment on C33A, in the experiment with CAOV3, in the experiment with CASKI, with Es-2, in the experiment with HeLa and in the experiment with Hek293T was “inactive” throughout. Moreover, the Potency result in the experiment on JEG-3, in the experiment with OV90, with PA-1, in the experiment on Tov-21-G and with Tov112D was “inactive” each time.
